Test [1] deals with Albumin (Bos taurus) (UniProt P02769). Put plainly: bovine serum albumin binders on microarray, profiling panel, artefact control for SMM control protein annotation, biochemical, small-molecule microarray, Alexa647 label, 635/667 nm fluorescence (AID 1118).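 Also: score merges 667 nm emission intensity and signal-to-noise per printed compound spot.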 The settings on record: BSA-A647 binding, fluorescence 635 nm, higher = more signal.
Test [2] is described as follows: small-molecule microarray binders of probe aXIP, primary screen, biochemical, NeuroSMM set, 635/667 nm fluorescence (AID 1119).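 Also: probe is the protein aXip251-270 applied at 1 µg/mL to compound-printed slides; binding of probe to printed compounds measured as 667 nm fluorescence plus signal to noise.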 Particulars: higher = more signal, called active from +8 up or from −8 down.
Test [3] is described as follows: small-molecule binders of probe aNOTCH3, primary screen, biochemical, small-molecule microarray, 635/667 nm fluorescence (AID 1120).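 Also: probe is a biotin-tagged antibody raised against NOTCH3 rather than NOTCH3 protein; score merges spot fluorescence near 667 nm with spot signal to noise.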 Particulars: higher = more signal.
The nature of test [4]: small-molecule binders of probe aNOTCH2, primary screen, biochemical, small-molecule microarray, 635/667 nm fluorescence (AID 1121).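 Also: score merges feature fluorescence read at 667 nm with its signal to noise.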 The settings on record: higher = more signal.
Test [5] addresses Carbonic anhydrase 2 (Homo sapiens) (UniProt P00918). Put plainly: CAII small-molecule binders, profiling panel, biochemical, small-molecule microarray, Alexa647-labelled CAII (AID 1122). The settings on record: CAII-A647 binding fluorescence, higher = more signal.
Test [6] is described as follows: COS7 lysate on small-molecule microarray, probe aHis, 635 nm (AID 1123).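 Also: z-score combines 667nm fluorescence intensity with signal-to-noise per printed compound spot.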 Particulars: COS7 cell lysate, fluorescence, higher = more signal.
A short description of test [7]: compound binding in COS7 lysate, probe aLAP1, primary screen, cell lysate, small-molecule microarray (AID 1124).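 Also: lysate comes from COS7 cells expressing LAP1 and is applied at 0.3 µg/mL; score merges spot fluorescence near 667 nm with signal-to-noise over triplicate slides.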 The settings on record: probe aLAP1, fluorescence, higher = more signal.
Test [8] relates to Sam68 (KHDRBS1). Put plainly: Sam68 small-molecule binders, primary screen, biochemical, small-molecule microarray, 635 nm fluorescence (AID 1125).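 Also: score merges 667 nm channel intensity with signal to noise over triplicate slides.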 Particulars: small-molecule microarray binding, higher = more signal.
Test [9] relates to Chordin-like protein 2 (CHRDL2). Put plainly: CHRDL2 small-molecule binders, primary screen, biochemical, small-molecule microarray, 635 nm fluorescence (AID 1126).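 Also: printed compound slides probed with Chrdl2 protein at 4 µg/mL for 1 h at 4 C; score merges 667 nm emission intensity with signal to noise over three replicate slides.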 The settings on record: small-molecule microarray binding, fluorescence 635 nm; higher = more signal.
Test [10] deals with Concanavalin-A (Canavalia ensiformis) (UniProt P02866). Put plainly: ConA small-molecule binders, primary screen, artefact control for SMM control protein annotation, biochemical, small-molecule microarray, Alexa647 label, 635 nm (AID 1127).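 Also: z combines 667 nm emission intensity with signal-to-noise across three replicate slides.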 Particulars: ConA-A647 binding fluorescence, higher = more signal.

The source made the active and inactive calls.

14 compounds from PubChem BioAssay can be followed below.

Chain of Albumin (Bos taurus) (P02769 whole entry, looked up): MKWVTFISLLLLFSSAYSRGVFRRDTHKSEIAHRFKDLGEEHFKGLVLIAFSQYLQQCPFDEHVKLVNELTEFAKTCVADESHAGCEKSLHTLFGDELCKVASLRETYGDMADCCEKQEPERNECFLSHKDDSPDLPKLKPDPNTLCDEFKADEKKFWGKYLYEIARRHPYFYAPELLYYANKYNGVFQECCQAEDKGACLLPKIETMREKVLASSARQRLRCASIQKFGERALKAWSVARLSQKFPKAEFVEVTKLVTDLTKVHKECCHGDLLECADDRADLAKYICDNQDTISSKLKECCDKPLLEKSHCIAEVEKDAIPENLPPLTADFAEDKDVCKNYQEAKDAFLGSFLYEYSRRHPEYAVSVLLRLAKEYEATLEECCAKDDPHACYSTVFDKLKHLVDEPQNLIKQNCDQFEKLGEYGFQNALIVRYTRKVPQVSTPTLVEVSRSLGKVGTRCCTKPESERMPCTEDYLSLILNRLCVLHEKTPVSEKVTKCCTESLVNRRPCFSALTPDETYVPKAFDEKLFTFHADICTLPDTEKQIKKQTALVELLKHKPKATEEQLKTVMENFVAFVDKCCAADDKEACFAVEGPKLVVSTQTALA
Chain of Concanavalin-A (Canavalia ensiformis) (P02866 whole entry, looked up): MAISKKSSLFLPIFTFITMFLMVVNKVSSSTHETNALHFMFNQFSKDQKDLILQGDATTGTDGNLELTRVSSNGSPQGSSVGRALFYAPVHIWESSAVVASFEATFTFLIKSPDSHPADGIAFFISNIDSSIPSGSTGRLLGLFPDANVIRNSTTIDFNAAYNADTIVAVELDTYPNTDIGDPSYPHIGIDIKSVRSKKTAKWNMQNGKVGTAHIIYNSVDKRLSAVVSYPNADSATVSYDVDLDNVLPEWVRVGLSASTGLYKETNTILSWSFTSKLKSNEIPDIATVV

Turning to `COCCOC(=O)N1C(=O)[C@@]2(c3cc(C#CCC(C(=O)OC)C(=O)OC)ccc31)[C@H](C(=O)Nc1nc3ccccc3s1)[C@H]1C(=O)O[C@H](c3ccccc3)[C@H](c3ccccc3)N1[C@@H]2c1ccc(OCCO)cc1`, the composite z-score in test [1] was -0.978; in [3], 0.414; in [4], 0.0328; in test [5] it was 0.487; in [6], 1.24; in test [7] it was 0.705. In addition, the composite z-score in [8] came out at 1.29; in test [9] it was 1.32; in test [10], 1.18. Further, the composite Z-score in test [2] was 1.21 (inactive).
As to `CC=CC(O)C1C=CC2C(=O)NC(=O)C2N1Nc1ccc(Cl)cc1Cl` (stereo not given), the composite z-score in test [1] is 0.7; in [3], 0.033; in test [4], -0.0698; in test [5], 0.59; in [6] it was 1.72; in test [7], 0.465. Also, the composite z-score in [8] was -0.227; in test [9] it was 0.853; in test [10] it was -0.953. The composite Z-score in test [2] was 1.23 (inactive).
`C[C@]1(C(=O)O)c2ccccc2C(=O)N(Cc2cc(F)cc(C(F)(F)F)c2)[C@H]1c1ccc(CO)cc1`: the composite z-score in test [1] is 0.286; in [3], -0.0126; in [4] it was -0.182; in test [5], 0.677; in test [6] it was 1.6; in test [7], -0.276. The figures for the composite z-score in [8], in test [9] and in [10] were 0.0491, 0.447 and 0.255, respectively. Moreover, in test [2], the composite Z-score is -0.228 (inactive).
In the case of `C=C(COC)C(=O)CC[C@@H](OC(=O)c1ccccc1-c1ccccc1C(=O)O)c1ccc(OCCO)cc1`, the composite z-score in [1] was -0.238; in [3] it was -0.0491; in test [4] it was -0.154; in test [5] it was 0.784; in test [6], 0.113; in [7], 0.238. Besides, the figures for the composite z-score in test [8], in [9] and in test [10] were 0.576, 0.319 and -0.0355, respectively. Besides, the composite Z-score in [2] was 0.081 (inactive).
With `COc1ccc([Si](C)(C)[C@H]2[C@H](CCO)O[C@@]3(C(=O)N(Cc4ccc(NC(=O)[C@H](C)O)cc4)c4ccccc43)[C@@H]2C)cc1`, the composite z-score is 0.494 in test [1]; 0.0643 in test [3]; -0.164 in [4]; 0.488 in [5]; 1.9 in [6]; 0.0861 in [7]. The composite z-score in test [8] turned out to be 1.32; in test [9] it was 0.101; in test [10], 0.897. The composite Z-score in test [2] was 0.515 (inactive).
With `CC1=C([C@H](O)CCc2ccccc2)[C@H](CO)n2c(=O)n(-c3ccccc3)c(=O)n2C1`, the composite z-score in test [1] was -0.348; in test [3], -0.187; in [4] it was -0.199; in [5], -0.3; in test [6] it was -0.35; in [7] it was -0.603. The values for the composite z-score in test [8], in [9] and in [10] were -0.308, 0.443 and -0.0316, respectively. Further, the composite Z-score in test [2] was 0.51 (inactive).
For `C=CCC(OC(C)=O)[C@@H]1[C@@H](N(Cc2cccc3ccccc23)C(=O)c2ccc(-c3ccccc3)cc2)c2cc(OCCCO)ccc2N1C(=O)Cc1ccc2ccccc2c1` (stereo not given in full), the composite z-score in [1] is 0.364; in [3], 0.0276; in test [4], -0.0809; in test [5], 0.268; in [6], 0.376; in [7], 0.0109. In addition, the composite z-score is -0.518 in test [8], 0.0624 in [9] and -0.214 in [10]. The composite Z-score in test [2] was -0.902 (inactive).
For the compound `CCCCC(O)C1C=CC2C(=O)N(c3ccccc3)C(=O)C2N1Nc1ccc(C#N)cc1` (stereo not given), the composite z-score turned out to be 0.859 in test [1]; 0.426 in test [3]; 0.349 in test [4]; 0.721 in test [5]; 2.68 in [6]; 1.23 in test [7]. The composite z-score in [8] was 1.17; in test [9], -0.0433; in test [10] it was 0.778. Further, in test [2], the composite Z-score is 0.22 (inactive).
With `O=C(NC1CC1)[C@@H]1c2ccccc2C(=O)N(Cc2cc(C(F)(F)F)cc(C(F)(F)F)c2)[C@H]1c1ccc(CO)cc1`, the composite z-score in [1] was -0.148; in [3], -0.352; in test [4] it was -0.102; in [5] it was 0.679; in test [6] it was 1.29; in [7], 0.174. Moreover, the composite z-score is 0.157 in test [8], -0.936 in test [9] and 0.321 in [10]. For the same compound, the composite Z-score in test [2] was -0.563 (inactive).
On to `Cc1ccc(C(C)CC(O)C2C=CC3C(=O)N(C)C(=O)C3N2Nc2ccccc2)o1` (stereo not given), for which the composite z-score in [1] is 0.264; in [3], 0.318; in test [4], -0.075; in test [5], 0.656; in test [6], 0.614; in test [7], 0.0421. The composite z-score was 1.3 in test [8], 0.122 in test [9] and 0.617 in [10]. For the same compound, the composite Z-score in test [2] is -0.288 (inactive).
Turning to `COCCOC(=O)N1C(=O)[C@@]2(c3cc(C#CC4(O)CCCCCC4)ccc31)[C@H](c1ccc(O)cc1)N1[C@H](c3ccccc3)[C@H](c3ccccc3)OC(=O)[C@H]1[C@@H]2C(=O)N1CCCCCCC1`, the composite z-score in [1] was 0.304; in test [3], 0.295; in test [4], -0.123; in test [5] it was 0.267; in test [6], 1.33; in test [7] it was 0.855. Moreover, the composite z-score in [8] turned out to be 1.24; in test [9], 0.33; in test [10], 0.423. The composite Z-score in test [2] was -0.0498 (inactive).
Take `C#CCN1[C@@H](Cc2ccccc2)C(=O)O[C@H](Cc2ccccc2)[C@@H]1/C=C/C1CC1`: the composite z-score in test [1] is -0.215; in [3], 0.0999; in [4], -0.126; in test [5], 0.486; in test [6], 0.92; in test [7], -0.103. Besides, the composite z-score is 0.713 in test [8], 0.646 in [9] and -0.741 in test [10]. For the same compound, the composite Z-score in test [2] was 0.196 (inactive).
With `CC[C@@H]1C=C(C(=O)O)[C@H](c2ccc(OC)cc2)N1S(=O)(=O)c1ccc(C)cc1`, the composite z-score in test [1] is 0.493; in [3], -0.061; in [4], -0.173; in test [5], 0.852; in test [6], 2.55; in [7], -0.388. Moreover, the composite z-score was -0.815 in test [8], -0.377 in test [9] and -0.0828 in [10]. In addition, the composite Z-score in test [2] was 0.112 (inactive).
For `COC(=O)C1(Cc2ccccc2)C=C2C(=C(C)C(=O)C2C)CN1` (stereo not given), the composite z-score in test [1] was -0.0396; in test [3] it was 0.0203; in test [4], 0.197; in [5], 0.742; in [6], 2.62; in test [7] it was 0.578. Besides, the results for the composite z-score in test [8], in [9] and in test [10] were -0.674, 0.46 and -0.634, respectively. Also, the composite Z-score in [2] is 0.877 (inactive).
